Sampled rows, rich in hits. Any-hit rate of the full collection: about 4.7%.
D1 potentiator = enhances dopamine response at the human D1 receptor; HEK293 TREx D1 cells, calcium flux, dopamine EC20 potentiation; AID 504651; 0.036% of 360,000 active; potentiation, % at 10 µM; P21728; in the data active = potentiation above about 30%; note: 0% is about no effect
TRHR enhancer = allosteric enhancers of human TRH receptor. AID 493056. P34981. enhancement, % at 2 µM. TRHR cells, fluo-8 calcium fluorescence, EC20 TRH enhancement. 0.66% of 360,000 active; in the data active = enhancement above about 30%; note: 0% is about no effect
Target sequence (P34981 whole entry, looked up): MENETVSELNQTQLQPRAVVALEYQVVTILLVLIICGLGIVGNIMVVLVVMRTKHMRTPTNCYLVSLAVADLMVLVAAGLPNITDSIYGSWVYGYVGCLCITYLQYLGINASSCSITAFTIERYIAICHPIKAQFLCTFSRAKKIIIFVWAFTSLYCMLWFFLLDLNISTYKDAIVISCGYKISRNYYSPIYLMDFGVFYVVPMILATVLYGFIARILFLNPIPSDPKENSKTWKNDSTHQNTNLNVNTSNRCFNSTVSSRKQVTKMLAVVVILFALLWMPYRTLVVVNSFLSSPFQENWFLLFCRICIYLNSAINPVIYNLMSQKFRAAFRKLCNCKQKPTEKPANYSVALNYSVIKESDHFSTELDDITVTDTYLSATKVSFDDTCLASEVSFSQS
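Enhancer read-out: after compound pinning and an initial kinetic agonist-mode read, an EC20 of TRH (10 nM final) was injected and fluo-8 calcium signal (Ex 480/Em 530) followed at 1 s/cycle for 100 cycles in TRHR-expressing cells.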
D1 ag = activates the human D1 dopamine receptor | HEK293 T-REx D1 cells, calcium flux, agonist mode | 1% of 360,000 active | activation, % at 2 µM | P21728; note: 0% is about no effect
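Inducible HEK293 T-REx D1 cells, force-coupled to calcium signalling, were plated at 4000 cells/well with tetracycline and held overnight at 30 C. After no-wash calcium dye loading, compound-evoked calcium rise over 180 s flagged agonists.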
D1 antagonist = human D1 dopamine receptor antagonism | activity change, negative = inhibition, % at 10 µM | 3.2% of 360,000 active | AID 504652 | HEK293 TREx D1 cells, calcium flux, dopamine EC80; hits give low values; in the data active = activity change below about -30%; note: % is set by controls: 0 for no effect and ±100 for the full control effect
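Allosteric or orthosteric antagonism assessed as attenuation of the calcium response to EC80 dopamine, added 180 s after compound, in induced HEK293 Trex D1 cells loaded with no-wash calcium dye.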
TRHR ag = agonists of human TRH receptor; TRHR cells, calcium flux fluo-8, FDSS agonist mode; activation, % at 2 µM; 0.18% of 360,000 active; note: 0% is about no effect
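Steps: seed TRHR cells overnight; add fluo-8 no-wash Ca dye, RT 30 min–1.5 h; record 10 s baseline; pin-transfer compounds; monitor fluorescence 1 cycle/s for the agonist window. Calcium increases flag candidate agonists.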
* marks the source's active call; other numbers are inactive results; . = not tested or not shown. Cut-off read from the data, not from the text of the source, unless noted: active = activation above about 30%; inactive = the rest.

SMILES	D1 potentiator	TRHR enhancer	D1 ag	D1 antagonist	TRHR ag
CCn1c(COc2ccccc2C)nc2ccccc21	-7	1	-1	-23	0
COc1cccc(NC(=O)c2oc3ccccc3c2NC(=O)c2ccc(OC(C)C)cc2)c1	-1	-5	50*	-16	1
COc1cc(OC)c(NC(=O)CSc2cc(=O)n(C)c3ccc(Cl)cc23)cc1Cl	5	40*	0	5	0
O=C(c1ccc([N+](=O)[O-])cc1)N1CCC(n2nnc3cc(F)ccc32)CC1	4	40*	0	31	0
C#CCn1c(-c2cccs2)nc2ccccc21	-5	32*	2	23	1
Cc1ccc(S(=O)(=O)Nc2cc(C)on2)cc1	0	-6	2	2	-1
CCCSc1nnc(N2C(=O)C(O)=C(C(=O)c3ccco3)C2c2ccccc2F)s1 (stereo not drawn)	-4	-3	97*	-15	29
COc1ccc(C)cc1NC(=O)CN(c1cc(C(F)(F)F)ccc1Cl)S(C)(=O)=O	0	-2	2	8	1
Cc1ccc(C(CNS(=O)(=O)c2ccc(Cl)cc2)N2CCN(C)CC2)cc1 (stereo not drawn)	-10	0	43*	-34*	1
Cc1ccnc(N/C=C(/NC(=O)c2ccccc2)C(=O)N/N=C\c2ccc(F)cc2)n1	-7	0	0	-37*	-1
O=S(=O)(c1ccc(F)cc1)N1CCC(N2CCCCCC2)CC1	2	2	2	10	0
Cc1ccc(S(=O)(=O)N2CCCc3cc(NS(=O)(=O)c4cc(F)ccc4F)ccc32)cc1	0	3	5	-4	-1
O=C(Cc1ccccc1)Nc1ccc(NC(=O)Cc2ccccc2)c(Cl)c1	0	-6	2	-36*	0
COc1ccc(Br)cc1CN(C)CC(=O)Nc1ccccc1Cl	-2	-6	4	-8	0
O=C(CC1C(=O)NCCN1Cc1c(F)cccc1Cl)NCCCN1CCCC1=O (stereo not drawn)	2	4	1	-39*	0
Cc1cccc(-c2nn3c(=O)cc(CN4CCN(S(=O)(=O)c5ccc(Cl)cc5)CC4)nc3s2)c1	2	-9	1	-10	0
Cc1cc(=O)n(CC(=O)N2CCCCC2)c2c1c(C)nn2C	-2	1	2	-6	0
COc1ccc(CC(=O)NCCc2csc(-c3cccc(C)c3)n2)cc1	-6	-2	0	10	-1
COc1ccc(NS(=O)(=O)c2c(C(=O)N3CCCCCC3)c(C)n(C)c2C)cc1OC	-4	0	2	11	0
CCc1ccc2oc(C(=O)Nc3cc(C)ccc3C)cc(=O)c2c1	3	-2	-2	10	-1
COCCn1nc2cc(C(=O)NCC34CC5CC(CC(C5)C3)C4)ccc2c1OC	6	0	0	-32*	-1
Cc1ccccc1NC(=O)c1cc(N)ccc1N1CCCCC1	-15	-18	-2	-55*	3
N=c1c2c(-c3ccccc3)c(-c3ccccc3)n(Cc3ccco3)c2ncn1CCCN1CCOCC1	-4	0	7	4	1
CCOC(=O)c1ccc(COC(=O)CCc2nc3ccccc3[nH]c2=O)o1	-5	28	0	8	1
Cc1cccc(N2CCN(C(=O)c3cnn(-c4ccccc4)c3C3CCN(C(=O)OC(C)(C)C)CC3)CC2)c1C	4	9	0	-12	0
CN1CCN(S(=O)(=O)c2ccc(NC(=O)c3ccccc3Cl)cc2)CC1	-9	-3	0	-33*	0
COc1cccc(N2CC(NC(=O)c3cc(Cl)ccc3OC)CC2=O)c1 (stereo not drawn)	-3	-2	-1	.	0
Cc1cc(NC(=O)CSc2ncc(C(=O)Nc3ccc(F)cc3)c(=O)n2C)no1	-1	-3	1	.	0
CCCOc1ccc(C2C(=O)N(C3CCCCCC3)CC(=O)N2C(C)C)cc1OC (stereo not drawn)	0	3	-4	-9	-1
COc1ccc(OC)c(CC2C(=O)Nc3ccc(Br)cc32)c1 (stereo not drawn)	0	-4	4	-3	1

Screening results: PubChem, National Center for Advancing Translational Sciences (NCATS)
